Holding throughout (format): functional
The target in assay [1] is Solute carrier family 2, facilitated glucose transporter member 1 (Homo sapiens) (UniProt P11166). The assay is described as follows: ST_JUDE_LEISH: Cytotoxicity at 2uM final concentration against transgenic Leishmania Mexicana promastigotes LmGLUT1 that are glucose transport deficient and complemented with the human glucose transporter GLUT1. Activity is measured by DNA content using SYBR green in vitro.

Assay [2] deals with Hexose transporter 1 (Plasmodium falciparum) (UniProt O97467). The assay can be described thus: ST_JUDE_LEISH: Cytotoxicity at 2uM final concentration against transgenic Leishmania Mexicana promastigotes LmPfHT that are glucose transport deficient and complemented with the Plasmodium falciparum hexose transporter. Activity is measured by DNA content using SYBR green in vitro.

Assay [3] addresses Glucose transporter (Leishmania mexicana) (UniProt O61059). The assay can be described thus: ST_JUDE_LEISH: Cytotoxicity at 2uM final concentration against transgenic Leishmania Mexicana promastigotes LmGT2 that are glucose transport deficient and complemented with the L. Mexicana glucose transporter 2. Activity is measured by DNA content using SYBR green in vitro.

Molecules are shown by their SMILES.

A word on the inhibition: it is the relative decrease from the control value, in per cent.

Chain of Solute carrier family 2, facilitated glucose transporter member 1 (Homo sapiens) (P11166 whole entry): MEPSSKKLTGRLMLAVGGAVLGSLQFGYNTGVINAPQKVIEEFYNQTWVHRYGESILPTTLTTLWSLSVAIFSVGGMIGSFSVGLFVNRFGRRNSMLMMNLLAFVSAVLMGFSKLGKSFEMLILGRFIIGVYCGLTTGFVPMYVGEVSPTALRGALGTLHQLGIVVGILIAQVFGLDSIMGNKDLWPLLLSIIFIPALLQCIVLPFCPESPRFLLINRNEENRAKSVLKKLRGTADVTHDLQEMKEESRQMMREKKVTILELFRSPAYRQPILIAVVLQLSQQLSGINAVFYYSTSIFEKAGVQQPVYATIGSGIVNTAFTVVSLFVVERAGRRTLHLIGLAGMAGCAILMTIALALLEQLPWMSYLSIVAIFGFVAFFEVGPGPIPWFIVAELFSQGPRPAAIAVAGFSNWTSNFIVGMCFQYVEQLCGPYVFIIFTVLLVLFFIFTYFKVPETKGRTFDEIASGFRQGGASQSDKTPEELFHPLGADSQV

As to `c1cc(CN2CCN(CCN3CCOCC3)CC2)cc(-c2csc(-c3nc4ccccc4[nH]3)c2)c1`, the inhibition in assay [1] was 5.51%; in assay [2] it was 5.16%; in assay [3], 4.63%.

On to `Oc1ccc(CCCNc2nc(NCc3ccccc3-c3ccccc3)nc(N3CCNCC3)n2)cc1`, for which the inhibition in assay [1] is -0.81%; in assay [2] it was -2.76%; in assay [3] it was 1.36%.

As to `CCCc1cc(OC)c(C[C@@H]2c3cc(O)c(Cl)cc3CCN2C)cc1OC`, the inhibition amounted to 3.17% in assay [1], 2.87% in assay [2] and 3% in assay [3].

Take `COc1ccc2nccc([C@@H](O)CN3CCC(NC(=O)/C=C/c4cc(F)cc(Br)c4)CC3)c2c1`: the inhibition is 6.91% in assay [1], 4.62% in assay [2] and -0.22% in assay [3].

For `O=c1[nH]ccc2nc(N[C@@H]3CCNC3)nc(Nc3cc(Cl)cc(Cl)c3)c12`, the inhibition was found to be 7.56% in assay [1], 8.18% in assay [2] and 9.4% in assay [3].

Consider `NC1(C(=O)O)Cc2ccc(Cl)cc2C1` (stereo unspecified), for which the inhibition worked out at 5.91% in assay [1], 2.95% in assay [2] and 3.62% in assay [3].

On to `O=C(Nc1ccc(OC2CCN(Cc3ccc(F)cc3)C2)c(Cl)c1)c1ccc(F)cc1` (stereo unspecified), for which the inhibition was -0.04% in assay [1], -0.69% in assay [2] and -1.62% in assay [3].

As for `CC(C)(C)NS(=O)(=O)c1cc(C(=O)N2CCC(CCN3CCC(C(=O)c4ccc(F)cc4)CC3)(c3cccc(F)c3)CC2)c(Cl)cc1F`, the inhibition in assay [1] came to 7.28%; in assay [2], 9.1%; in assay [3] it was 5.52%.

Consider `Nc1nc(Nc2ccc(Cl)cc2)nc2ccccc12`, for which the inhibition worked out at 14% in assay [1], 12.4% in assay [2] and 6.83% in assay [3].

Turning to `Cc1cc(N(C)C)nc(Nc2ccc(NS(=O)(=O)c3ccccc3)cc2)n1`, the inhibition in assay [1] stood at 7.64%; in assay [2] it was 10.6%; in assay [3], 5.82%.

For `CCCc1ccc(NC(=O)c2ccc(CN3CCCN(Cc4cccc(O)c4)CC3)cc2)cc1`, the inhibition is 3.2% in assay [1], 2.61% in assay [2] and 3.95% in assay [3].

Regarding `CC[C@H]1CN(Cc2ccccc2Br)CC[C@H]1CCCc1ccnc2ccc(O)cc12`, the inhibition in assay [1] stood at 3.62%; in assay [2] it was 5.03%; in assay [3], 2.43%.

These data come from ChEMBL document CHEMBL3433997, “St. Jude Leishmania screening dataset” (2016).
